# Results as given in PubChem BioAssay (EPA / NIEHS).
# Records with an inconclusive call do not appear. Activity calls are given as the source filed them. Rule for the calls, unless noted: active = hit-call score of the fitted dose curve at least 0.9, where 1 is the maximum; inactive = score below 0.9.
# Read-out: Interleukin-1 alpha (IL1a), IL1A (gene 3552)
# Experiment: BSK_BE3C_IL1a: BioMAP Diversity Plus: BE3C Assay for Interleukin-1 alpha (IL1a) Biomarker Activity (AID 2283016)
# Settings: primary human bronchial epithelial cells; actives raise or lower the signal
# How it was run: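 BE3C primary human bronchial epithelium; cpd 24 h; IL-1a by ELISA; bidirectional fit vs DMSO; parallel SRB (0.1% SRB, 10% TCA fix, 560 nm) for cytotoxicity.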
SMILES,outcome,AC50
CCCCCCCCCCCC#N,inactive,–
CC(C)CCCCCCCOC(=O)c1ccccc1C(=O)OCCCCCCCC(C)C,inactive,–
O=[N+]([O-])C=Cc1ccccc1,–,2.28 µM (active)
O=[N+]([O-])c1ccc(Cl)cc1,inactive,–
Nc1ccc(-c2ccc(N)c(N)c2)cc1N,inactive,–

# Read-out: Monocyte Chemoattractant Protein-1 (MCP1), CCL2 (gene 6347)
# Experiment: BSK_3C_MCP1: BioMAP Diversity Plus: 3C Assay for Monocyte Chemoattractant Protein-1 (MCP1) Biomarker Activity (AID 2283017)
# Settings: primary human endothelial cells (HUVEC); actives raise or lower the signal
# How it was run: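 Using human vascular primary endothelium, researchers measured MCP-1 by ELISA 24 h after treatment, with DMSO serving as negative control for bidirectional fitting.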
SMILES,AC50,outcome
CCCCCCCCCCCC#N,36.2 µM (active),–
CC(C)CCCCCCCOC(=O)c1ccccc1C(=O)OCCCCCCCC(C)C,–,inactive
O=[N+]([O-])C=Cc1ccccc1,7.71 µM (active),–
O=[N+]([O-])c1ccc(Cl)cc1,–,inactive
Nc1ccc(-c2ccc(N)c(N)c2)cc1N,–,inactive

# Read-out: Human Leukocyte Antigen - DR isotype (HLADR), HLA-DRA (gene 3122)
# Experiment: BSK_3C_HLADR: BioMAP Diversity Plus: 3C Assay for Human Leukocyte Antigen - DR isotype (HLADR) Biomarker Activity (AID 2283019);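 for outcome: ELISA of cell-surface HLA-DR on HUVEC 24 h after dosing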
# Settings: primary human endothelial cells (HUVEC); actives raise or lower the signal
# How it was run: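 Compound added to primary HUVEC cultures, 24 h incubation, then HLA-DR determined by ELISA; endpoint derived by bidirectional fitting relative to DMSO negative control.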
SMILES,AC50,outcome
CCCCCCCCCCCC#N,28.6 µM (active),–
CC(C)CCCCCCCOC(=O)c1ccccc1C(=O)OCCCCCCCC(C)C,–,inactive
O=[N+]([O-])C=Cc1ccccc1,2.15 µM (active),–
O=[N+]([O-])c1ccc(Cl)cc1,–,inactive

# Read-out: Interleukin-8 (IL8), CXCL8 (gene 3576)
# Experiment: BSK_3C_IL8: BioMAP Diversity Plus: 3C Assay for Interleukin-8 (IL8) Biomarker Activity (AID 2283020)
# Settings: primary human endothelial cells (HUVEC); actives raise or lower the signal
# How it was run: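 ELISA read-out of IL-8 from human umbilical vein endothelium, measured 24 h after chemical dosing. Activity is expressed relative to DMSO negative control, with both increases and decreases fitted.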
SMILES,AC50,outcome
CCCCCCCCCCCC#N,20.6 µM (active),–
CC(C)CCCCCCCOC(=O)c1ccccc1C(=O)OCCCCCCCC(C)C,–,inactive
O=[N+]([O-])C=Cc1ccccc1,10 µM (active),–
O=[N+]([O-])c1ccc(Cl)cc1,–,inactive
Nc1ccc(-c2ccc(N)c(N)c2)cc1N,–,inactive

# Target: human Vitamin D Receptor (VDR), VDR (gene 7421) (UniProt P11473)
# Experiment: ATG_VDR_TRANS: Attagene TRANS-FACTORIAL HepG2 Assay for human Vitamin D Receptor (VDR) (AID 2283022; active = hit-call score of the fitted dose curve at least 0.9, where 1 is the maximum)
# Settings: not given
# How it was run: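 Multiplexed TRANS reporter in HepG2; 24 h treatment; reporter mRNA by RT-PCR plus capillary electrophoresis; upregulation scored relative to DMSO.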
# Chain of human Vitamin D Receptor (VDR), VDR (gene 7421) (P11473 whole entry, looked up): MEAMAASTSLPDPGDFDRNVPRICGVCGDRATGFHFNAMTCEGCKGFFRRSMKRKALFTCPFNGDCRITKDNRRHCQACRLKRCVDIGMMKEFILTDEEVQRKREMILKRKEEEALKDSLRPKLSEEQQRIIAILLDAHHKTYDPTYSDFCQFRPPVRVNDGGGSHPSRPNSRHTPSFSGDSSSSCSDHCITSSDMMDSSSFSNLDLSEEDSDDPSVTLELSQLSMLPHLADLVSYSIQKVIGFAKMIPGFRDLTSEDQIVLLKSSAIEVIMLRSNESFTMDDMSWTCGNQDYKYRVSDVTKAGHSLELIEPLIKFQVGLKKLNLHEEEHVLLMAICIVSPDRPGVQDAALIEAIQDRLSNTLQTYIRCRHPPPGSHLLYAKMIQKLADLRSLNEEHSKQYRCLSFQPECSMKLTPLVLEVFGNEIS
row,SMILES,outcome
1,CC1CCCC1.[C-]#[O+].[C-]#[O+].[C-]#[O+].[Mn],inactive
2,CC(=O)C=Cc1ccccc1,inactive
3,Nc1ccccc1C(=O)Oc1ccc2ccccc2c1,inactive
4,N#CCNCC#N,inactive
5,CN1C[C@H](C(=O)N[C@]2(C)O[C@@]3(O)[C@@H]4CCCN4C(=O)[C@H](Cc4ccccc4)N3C2=O)C=C2c3cccc4[nH]cc(c34)C[C@H]21,inactive
6,O=[N+]([O-])C=Cc1ccccc1,inactive
7,Nc1cc(Cl)cc(Cl)c1,inactive
8,CC(=O)c1cc2c(cc1C)C(C)(C)C(C)CC2(C)C (configuration not stated),inactive
9,Nc1ccc(-c2ccc(N)c(N)c2)cc1N,inactive
10,C[C@]12CC[C@H]3[C@@H](CC[C@@]45O[C@@H]4C(O)=C(C#N)C[C@]35C)[C@@H]1CC[C@@H]2O,inactive
11,CCCCCCCCCCCCCCCC[N+](C)(C)C,inactive

# Read-out: not listed separately
# Experiment: BSK_3C_SRB: Viability Assessment in the BioMAP Diversity Plus: 3C Assay (AID 2283023);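 note: cells read 24 h after compound dosing; fitted both ways against DMSO so a hit may be signal rise or drop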
# Settings: primary human endothelial cells (HUVEC)
# How it was run: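 Overt cytotoxicity is gauged in parallel confluent HUVEC cultures by SRB total-protein staining at the time of biomarker measurement, 24 h after dosing. Gain or loss of signal is fitted versus DMSO.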
SMILES,AC50,outcome
CCCCCCCCCCCC#N,34.1 µM (active),–
CC(C)CCCCCCCOC(=O)c1ccccc1C(=O)OCCCCCCCC(C)C,–,inactive
O=[N+]([O-])C=Cc1ccccc1,9.73 µM (active),–
O=[N+]([O-])c1ccc(Cl)cc1,–,inactive
Nc1ccc(-c2ccc(N)c(N)c2)cc1N,–,inactive

# Read-out: Matrix Metallopeptidase 1 (MMP1), MMP1 (gene 4312)
# Experiment: BSK_BE3C_MMP1: BioMAP Diversity Plus: BE3C Assay for Matrix Metallopeptidase 1 (MMP1) Biomarker Activity (AID 2283024)
# Settings: primary human bronchial epithelial cells; actives raise or lower the signal
# How it was run: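 Human bronchial epithelial cells (BE3C system) exposed to compound for 24 h; MMP1 then quantified by ELISA. Activity was fitted in both directions relative to DMSO.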
row,SMILES,outcome
1,CCCCCCCCCCCC#N,inactive
2,CC(C)CCCCCCCOC(=O)c1ccccc1C(=O)OCCCCCCCC(C)C,inactive
